PubChem BioAssay AID1159580 (chemical genetic matrix, 2015)
Where “and” joins values, the source holds several entries; their conditions need not be identical. Identical values can stand only once. The whole screen tested about 5,500 compounds, of which about 2,000 (36%) were called active. About 18% were inconclusive and are not listed. Cut-off read from the data, not from the text of the source: active = normalized growth mostly below about 0.91 (no sharp cut-off); inconclusive = no clear call, values can overlap the other calls; inactive = mostly above about 0.92. This is one part of the list.

Assay: chemical genetic growth profiling, strain panel (AID 1159580);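 note: tested at 20 µM; growth read once vehicle control cultures reached saturation at 30 °C; 1 = growth at the plate median or of vehicle wells; lower values mean less growth of the strain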
Details: S. cerevisiae deletion strains, growth OD

Measured: normalized growth

CN(C)[C@@H]1C(=O)C(C(N)=O)=C(O)[C@@]2(O)C(=O)C3=C(O)c4c(O)ccc(Cl)c4[C@@H](O)[C@H]3C[C@@H]12
inactive: locus YAL013W, strain DEP1, active compounds read low 1 | locus YAL021C, strain ccr4, active compounds read low 0.971 | locus YAL026C, strain drs2, active compounds read low 1 | locus YAL030W, strain snc1, active compounds read low 0.984 | locus YBL061C, strain skt5, active compounds read low 0.98 | locus YBR009C, strain hhf1, active compounds read low 1.04 | locus YBR021W, strain FUR4, active compounds read low 0.945 | locus YBR023C, strain chs3, active compounds read low 0.982 | locus YBR171W, strain sec66, active compounds read low 0.978 | locus YBR229C, strain ROT2, active compounds read low 1 | locus YBR231C, strain swc5, active compounds read low 0.991 | locus YBR279W, strain paf1, active compounds read low 0.994 | locus YCL011C, strain gbp2, active compounds read low 1.06 | locus YCL016C, strain dcc1, active compounds read low 0.964 | locus YCL029C, strain bik1, active compounds read low 0.992 | locus YCL061C, strain MRC1, active compounds read low 0.992 | locus YCL069W, strain vba3, active compounds read low 0.997 | locus YCR088W, strain abp1, active compounds read low 0.993 | locus YDL005C, strain med2, active compounds read low 0.983 | locus YDL035C, strain GPR1, active compounds read low 1.01 | locus YDL040C, strain nat1, active compounds read low 0.992 | locus YDL074C, strain BRE1, active compounds read low 0.994 | locus YDL101C, strain DUN1, active compounds read low 1 | locus YDL134C, strain PPH21, active compounds read low 1 | locus YDL185W, strain tfp1, active compounds read low 0.984 | locus YDL192W, strain arf1, active compounds read low 0.982 | locus YDR001C, strain nth1, active compounds read low 0.977 | locus YDR069C, strain doa4, active compounds read low 0.969 | locus YDR101C, strain arx1, active compounds read low 0.999 | locus YDR137W, strain rgp1, active compounds read low 0.921 | locus YDR159W, strain sac3, active compounds read low 1.06 | locus YDR162C, strain NBP2, active compounds read low 1.02 | locus YDR195W, strain ref2 1 | locus YDR297W, strain sur2, active compounds read low 0.979 | locus YDR318W, strain mcm21, active compounds read low 0.997 | locus YDR334W, strain swr1, active compounds read low 0.95 | locus YDR335W, strain msn5, active compounds read low 0.98 | locus YDR388W, active compounds read low 0.983 | locus YDR392W, strain spt3, active compounds read low 0.854 | locus YDR502C, strain sam2, active compounds read low 0.981 | locus YEL003W, strain gim4, active compounds read low 0.98 | locus YEL037C, strain rad23, active compounds read low 0.99 | locus YEL061C, strain CIN8 (second series), active compounds read low 0.988 | locus YEL061C, strain CIN8, active compounds read low 1 | locus YER015W, strain faa2, active compounds read low 0.988 | locus YER016W, strain bim1, active compounds read low 0.994 | locus YER110C, active compounds read low 0.98 | locus YER111C, strain swi4, active compounds read low 0.994 | locus YER155C, strain BEM2 (second series), active compounds read low 0.932 | locus YER155C, strain BEM2, active compounds read low 1.01 | locus YER167W, strain BCK2, active compounds read low 1.01 | locus YFR010W, strain ubp6, active compounds read low 0.991 | locus YGL078C, strain dbp3, active compounds read low 0.988 | locus YGL086W, strain mad1, active compounds read low 0.986 | locus YGL167C, strain pmr1, active compounds read low 0.988 | locus YGL173C, strain kem1, active compounds read low 0.985 | locus YGL227W, strain vid30, active compounds read low 0.982 | locus YGL240W, strain doc1, active compounds read low 0.95 | locus YGL248W, strain PDE1, active compounds read low 0.988 | locus YGL253W, strain hxk2, active compounds read low 0.981 | locus YGR078C, strain PAC10, active compounds read low 0.989 | locus YGR135W, strain pre9, active compounds read low 0.974 | locus YGR252W, strain gcn5, active compounds read low 0.879 | locus YHR013C, strain ard1, active compounds read low 0.973 | locus YHR027C, strain rpn1, active compounds read low 0.965 | locus YHR030C, strain SLT2, active compounds read low 1 and 1.02 | locus YHR079C, strain IRE1 (second series), active compounds read low 0.976 | locus YHR079C, strain IRE1, active compounds read low 1.04 | locus YHR094C, strain hxt1, active compounds read low 0.981 | locus YHR129C, strain ARP1, active compounds read low 1.01 | locus YHR142W, strain chs7, active compounds read low 0.981 | locus YHR200W, strain rpn10, active compounds read low 0.987 | locus YIL066C, strain RNR3, active compounds read low 1.01 | locus YIL073C, strain SPO22, active compounds read low 0.992 | locus YIL125W, strain kgd1, active compounds read low 0.983 | locus YIR030C, strain dcg1, active compounds read low 0.98 | locus YJL092W, strain hpr5, active compounds read low 0.987 | locus YJL095W, strain BCK1 (second series), active compounds read low 0.98 | locus YJL095W, strain BCK1, active compounds read low 0.998 and 1.03 | locus YJL115W, strain asf1, active compounds read low 0.98 | locus YJL129C, strain trk1, active compounds read low 0.984 | locus YJL134W, strain LCB3, active compounds read low 1 | locus YJL154C, strain vps35, active compounds read low 0.976 | locus YJL164C, strain tpk1, active compounds read low 1 | locus YJL166W, strain qcr8, active compounds read low 0.93 | locus YJL168C, strain set2, active compounds read low 0.983 | locus YJL187C, strain SWE1 (second series), active compounds read low 0.995 | locus YJL187C, strain SWE1, active compounds read low 0.988 | locus YJR043C, strain POL32, active compounds read low 0.984 | locus YJR066W, strain TOR1, active compounds read low 0.97 | locus YKL009W, strain mrt4, active compounds read low 1 | locus YKL068W, active compounds read low 0.986 | locus YKL085W, strain MDH1 (second series), active compounds read low 0.975 | locus YKL085W, strain MDH1, active compounds read low 0.975 | locus YKL160W, strain elf1, active compounds read low 0.93 | locus YKL190W, strain CNB1, active compounds read low 1 | locus YKR001C, strain vps1, active compounds read low 0.976 | locus YKR026C, strain gcn3, active compounds read low 0.998 | locus YKR091W, strain srl3, active compounds read low 0.98 | locus YLL001W, strain dnm1, active compounds read low 0.921 | locus YLL026W, active compounds read low 0.983 | locus YLL041C, strain sdh2, active compounds read low 0.993 | locus YLR027C, strain aat2, active compounds read low 1.01 | locus YLR039C, strain RIC1, active compounds read low 0.995 | locus YLR058C, strain SHM2, active compounds read low 0.998 | locus YLR102C, strain apc9, active compounds read low 0.981 | locus YLR113W, strain HOG1, active compounds read low 1.03 | locus YLR221C, strain rsa3, active compounds read low 0.956 | locus YLR258W, strain gsy2, active compounds read low 0.992 | locus YLR262C, strain YPT6 (second series), active compounds read low 0.938 | locus YLR262C, strain YPT6, active compounds read low 1.01 | locus YLR268W, strain sec22, active compounds read low 0.954 | locus YLR320W, strain mms22, active compounds read low 0.947 | locus YLR330W, strain CHS5, active compounds read low 1.01 | locus YLR342W, strain FKS1 (second series), active compounds read low 0.952 | locus YLR342W, strain FKS1, active compounds read low 0.99 | locus YLR357W, strain rsc2, active compounds read low 0.93 | locus YLR370C, strain arc18, active compounds read low 0.979 | locus YLR371W, strain rom2, active compounds read low 0.976 | locus YLR384C, strain iki3, active compounds read low 0.975 | locus YLR418C, strain cdc73, active compounds read low 0.939 | locus YML016C, strain PPZ1, active compounds read low 0.999 | locus YML032C, strain rad52, active compounds read low 0.988 | locus YML120C, strain ndi1, active compounds read low 0.928 | locus YML124C, strain tub3, active compounds read low 0.982 | locus YMR058W, strain fet3, active compounds read low 0.934 | locus YMR078C, strain ctf18, active compounds read low 0.982 | locus YMR125W, strain sto1, active compounds read low 0.918 | locus YMR129W, active compounds read low 0.989 | locus YMR205C, strain PFK2, active compounds read low 0.938 | locus YMR223W, strain ubp8, active compounds read low 0.977 | locus YMR231W, strain pep5, active compounds read low 0.991 | locus YMR307W, strain GAS1, active compounds read low 1.02 | locus YNL067W, strain RPL9B, active compounds read low 0.997 | locus YNL071W, strain lat1, active compounds read low 0.992 | locus YNL128W, strain TEP1, active compounds read low 1.01 | locus YNL183C, strain NPR1, active compounds read low 0.966 | locus YNL209W, strain ssb2, active compounds read low 0.975 | locus YNL233W, strain BNI4, active compounds read low 0.993 | locus YNL248C, strain rpa49, active compounds read low 0.956 | locus YNL250W, strain rad50, active compounds read low 0.99 | locus YNL271C, strain bni1, active compounds read low 0.983 | locus YNL298W, strain CLA4, active compounds read low 0.993 | locus YNL307C, strain MCK1, active compounds read low 0.994 | locus YNL322C, strain KRE1 (second series), active compounds read low 0.98 | locus YNL322C, strain KRE1, active compounds read low 0.999 | locus YNR049C, strain mso1, active compounds read low 0.978 | locus YNR052C, strain pop2, active compounds read low 0.998 | locus YOL012C, strain htz1 0.761 | locus YOL147C, strain pex11, active compounds read low 0.983 | locus YOR001W, strain rrp6, active compounds read low 1.05 | locus YOR061W, strain CKA2, active compounds read low 1 | locus YOR069W, strain VPS5, active compounds read low 1 | locus YOR070C, strain gyp1, active compounds read low 1.01 | locus YOR080W, strain dia2, active compounds read low 0.981 | locus YOR083W, strain WHI5, active compounds read low 0.941 | locus YOR106W, strain vam3, active compounds read low 0.942 | locus YOR136W, strain idh2, active compounds read low 0.979 | locus YOR144C, strain elg1, active compounds read low 0.986 | locus YOR184W, strain ser1, active compounds read low 0.995 | locus YOR231W, strain MKK1, active compounds read low 1.04 | locus YOR265W, strain rbl2, active compounds read low 0.982 | locus YOR270C, strain vph1, active compounds read low 0.966 | locus YOR290C, strain snf2, active compounds read low 0.958 | locus YOR316C, strain cot1, active compounds read low 0.982 | locus YPL051W, strain arl3, active compounds read low 0.973 | locus YPL055C, strain LGE1, active compounds read low 0.992 | locus YPL078C, strain atp4, active compounds read low 0.934 | locus YPL106C, strain sse1, active compounds read low 0.911 | locus YPL240C, strain hsp82, active compounds read low 0.993 | locus YPL256C, strain CLN2, active compounds read low 1.02 | locus YPR119W, strain clb2, active compounds read low 0.983 | locus YPR141C, strain kar3, active compounds read low 0.981 | locus YPR163C, strain tif3, active compounds read low 0.98 | locus YPR167C, strain met16, active compounds read low 0.985 | strain wtn01, active compounds read low 0.955
